esBAF inh: blocks esBAF chromatin remodeling in mouse ES cells. Bmi1-luciferase knock-in reporter, 24 h; 100% = twice the neutral-well signal. reporter increase, % at 12.5 µM. actives 2% (n = 350,000). AID 602393; in the data active = activation above about 40%;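 also: 0% = median of the plate's neutral control wells and 100% = double that signal; a rise in the Bmi1 reporter signal indicates esBAF inhibition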
EWS-Fli inh: inhibitors of EWS/Fli oncoprotein transcriptional activity | A673 NR0B1-luciferase reporter, viability-normalised | inhibition, % at 12.6 µM | actives 0.67% (n = 350,000) | AID 651661;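 active = mean inhibition of at least 50% after viability correction, with every replicate also passing that limit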;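 also: firefly luciferase signal divided by Alamar Blue viability fluorescence both relative to DMSO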
MITF TRPM1 HTS: increases MITF-driven TRPM1 promoter luciferase signal | actives 0.75% (n = 300,000) | AID 588334 | SK-MEL-5 TRPM1-promoter luciferase, 24 h; % of positive control, neutral wells = 0 | activation, % at 12.5 µM;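 active = mean activation of at least 80% with every replicate also reaching 80%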;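 also: 0% = neutral control wells and 100% = parthenolide positive control wells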
MITF TRPM1 inh: reduces MITF-dependent TRPM1 promoter luciferase signal; AID 488899; inhibition, % at 12.5 µM; actives 0.83% (n = 330,000); SK-MEL-5 TRPM1 promoter luciferase, 24 h;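 active = mean inhibition across replicates of 60% or more, whatever share of single replicates reaches that level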
PAX8 reporter: lowers PAX8-driven luciferase in RMG-I cells. actives 1.2% (n = 360,000). inhibition, % at 12.6 µM. AID 652154. RMG-I TPO-luciferase reporter, SteadyGlo, 24 h;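 active = mean replicate inhibition at least 60% with every replicate also reaching 60%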;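 also: luciferase light reporting Pax8 driven TPO promoter activity; plate controls were median of neutral control wells for no effect and mitoxantrone controls for full effect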
Wnt bcat act: Wnt/beta-catenin pathway activation. AID 743398. activation, % at 9.35 µM. Wnt/beta-catenin reporter cell assay, activator, plate reader. actives 1.2% (n = 300,000); in the data active = activation above about 30%, passing the limit was not always enough;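 also: 0% = neutral control wells and 100% = positive control wells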
An asterisk follows results filed as active. This is a sample that favours compounds with a hit; in the whole collection about 4% have one here.

COc1ccc2c3c([nH]c2c1)[C@@H](CO)N(S(C)(=O)=O)CC31CCN(Cc2nccs2)CC1 was read as EWS-Fli inh 14.
`Cc1c(O)nc2sc3ccccc3n2c1=O` gave EWS-Fli inh 20, PAX8 reporter -3 and Wnt bcat act 4.
`Cn1c(Cl)cnc1C1CC(=O)c2cc(Cl)ccc2O1` (centres undefined) gave MITF TRPM1 HTS -35, MITF TRPM1 inh 38, PAX8 reporter 72* and Wnt bcat act -22.
Cc1cc(C)c2c(N)c(C(=O)Nc3ccc(F)cc3)sc2n1 was read as esBAF inh 26, EWS-Fli inh -53, MITF TRPM1 HTS 52, MITF TRPM1 inh -51, PAX8 reporter -157 and Wnt bcat act 51*.
CCOC(=O)c1cccc(-c2ccc(C=O)o2)c1 was read as esBAF inh 15, EWS-Fli inh -12, MITF TRPM1 HTS 25, MITF TRPM1 inh -23, PAX8 reporter -87 and Wnt bcat act -2.
C[C@H](CO)N1C[C@H](C)[C@@H](CN(C)Cc2ccc(-c3ccccc3)cc2)Oc2ccc(NC(=O)Cc3ccccc3)cc2CC1=O was read as esBAF inh -4, EWS-Fli inh 21 and PAX8 reporter 94*.
For CCN(CC)C(=O)Cn1cc(C(=O)C(=O)Nc2ccc3c(c2)OCCO3)c2ccccc21 the results were esBAF inh 60*, EWS-Fli inh -73, MITF TRPM1 HTS 82*, MITF TRPM1 inh -81, PAX8 reporter -56 and Wnt bcat act -1.
Screening Cc1ccc(NC(=O)C2=C(c3ccccc3)S(=O)(=O)CCS2(=O)=O)cc1 returned EWS-Fli inh 65*, MITF TRPM1 HTS -94, MITF TRPM1 inh 95*, PAX8 reporter 116* and Wnt bcat act 27.
For CC(=O)Nc1cccc(-c2ccnc3c2CC(C)(C(=O)NCc2ccc(F)c(F)c2)O3)c1 (centres undefined) the results were esBAF inh -25, EWS-Fli inh 58*, PAX8 reporter 16 and Wnt bcat act -1.
Screening CCN(CC)CCNC(=O)c1ccc(NC(=O)c2cccc(S(=O)(=O)N(C)C3CCCCC3)c2)cc1 returned esBAF inh -16, EWS-Fli inh 3, MITF TRPM1 HTS -73, MITF TRPM1 inh 73*, PAX8 reporter 6 and Wnt bcat act 2.
`Cc1ccc2c(c1)Sc1ccccc1CC2=O` gave esBAF inh 61*, MITF TRPM1 HTS -2, MITF TRPM1 inh 4 and Wnt bcat act -6.
For COCc1c(C(=O)OCC(=O)N2c3ccccc3CC2C)oc2ccccc12 (centres undefined) the results were esBAF inh -1, MITF TRPM1 inh 9, PAX8 reporter -9 and Wnt bcat act -2.
`CCN(CC)S(=O)(=O)c1ccc(NC(=O)Nc2cccc(C(F)(F)F)c2)cc1` gave esBAF inh -30 and MITF TRPM1 inh 60*.
O=C(N=Nc1c(O)n(Cc2ccccc2)c2ccccc12)c1ccc(O)cc1 was read as MITF TRPM1 HTS 150*, MITF TRPM1 inh -148 and PAX8 reporter -122.
Screening COc1ccc2c3c([nH]c2c1)[C@H](CO)N(C(=O)C1CCCC1)CC31CN(Cc2cccc(F)c2)C1 returned EWS-Fli inh -3.
`Clc1ccc(OCc2nc(-c3ccncc3)no2)cc1` gave esBAF inh 62*, MITF TRPM1 HTS 72, MITF TRPM1 inh -68 and Wnt bcat act 19.
`COc1ccc(NC(=O)N(C)C[C@H]2Oc3ccc(NC(=O)CCC(F)(F)F)cc3CC(=O)N([C@@H](C)CO)C[C@H]2C)cc1` gave esBAF inh -2, EWS-Fli inh -3 and PAX8 reporter -1.
For O=C(C[C@H]1CC[C@H](NC(=O)Nc2ccccc2F)[C@H](CO)O1)NCc1ccc(F)cc1 the results were EWS-Fli inh -1.
Screening Clc1ccc(-c2cc3nc(NCc4cccc(Cl)c4)ccn3n2)cc1 returned esBAF inh 76*, EWS-Fli inh -110, PAX8 reporter -155 and Wnt bcat act 6.
O=C(O)c1cnn(-c2nc(-c3ccc(Cl)cc3)cs2)c1C(F)(F)F was read as esBAF inh 76*, EWS-Fli inh -81, MITF TRPM1 HTS 68, MITF TRPM1 inh -73, PAX8 reporter -145 and Wnt bcat act 10.
For C[C@@H]1CCCCO[C@@H](CN(C)C(=O)Nc2ccccc2)[C@H](C)CN([C@H](C)CO)C(=O)c2cc(NS(=O)(=O)c3ccc(F)cc3)ccc2O1 the results were esBAF inh 1, EWS-Fli inh 4 and PAX8 reporter 25.
`O=C(N/N=C/c1ccsc1)c1cc(-c2cccs2)nc2ccccc12` gave EWS-Fli inh 14, MITF TRPM1 HTS -9, MITF TRPM1 inh 10, PAX8 reporter 133* and Wnt bcat act -5.
`CN(C)C(=O)C[C@H]1CC[C@H]2[C@H](COc3ccc(NC(=O)NCc4ccccc4)cc3C(=O)N2C)O1` gave esBAF inh 5, EWS-Fli inh 4 and PAX8 reporter -5.
CC(C)n1c(NCc2nc3ccccc3n2C)nc2ccccc21 was read as esBAF inh 1 and MITF TRPM1 inh 8.
For Cc1ccc(N/N=C2\CS(=O)(=O)N(C)c3ccsc32)cc1 the results were esBAF inh 59*, EWS-Fli inh -76, MITF TRPM1 HTS 9, MITF TRPM1 inh -11, PAX8 reporter -33 and Wnt bcat act 8.
For CCCn1cnc2c(SCc3ccccc3Cl)nc(N)nc21 the results were esBAF inh 48*, EWS-Fli inh -71, MITF TRPM1 HTS 8, MITF TRPM1 inh -8, PAX8 reporter -42 and Wnt bcat act -4.
For C/C=C/c1ccc([C@H]2[C@@H](CO)N3CCCCN(S(=O)(=O)c4cccc(C)c4)C[C@@H]23)cc1 the results were esBAF inh -2, EWS-Fli inh 14 and PAX8 reporter 14.
Screening CN(C)c1ccc(-c2nnc(-c3cccs3)o2)cc1 returned EWS-Fli inh 8, MITF TRPM1 HTS 15, MITF TRPM1 inh -17, PAX8 reporter -219 and Wnt bcat act inconclusive.
For Cc1c(OCc2ccccc2)c(=O)ccn1Cc1ccccc1 the results were esBAF inh 56*, MITF TRPM1 HTS 56 and MITF TRPM1 inh -50.
Screening COc1ccc(S(=O)(=O)N2C[C@@H](O)COC[C@@H]3O[C@H](CC(=O)N(C)C)CC[C@H]32)cc1 returned esBAF inh 0, EWS-Fli inh -12 and PAX8 reporter 4.
Cc1nc(SCC(=O)Nc2nccs2)c(C#N)c(C)c1C was read as esBAF inh -66, EWS-Fli inh 72*, MITF TRPM1 HTS -45, MITF TRPM1 inh 46, PAX8 reporter 0 and Wnt bcat act -2.
